The source of these data is PubChem BioAssay AID1347076 (National Center for Advancing Translational Sciences (NCATS), 2019).

In all, about 400,000 compounds went through this assay and about 13,000 (3.2%) were called active. A call without a number means that no potency is given here. Roughly 18% stayed inconclusive and do not appear here. The sample holds actives, similar compounds and a random draw of the others, so the mix is not that of the screen. Calls come from the whole dose curve; as a rule, active = well fitted cell-killing curve with a large enough effect; inconclusive = small, poorly fitted or top-dose-only effect, or effect the other way; inactive = flat fitted curve, though single readings scatter.
Potency is the fitted concentration of half-maximal effect.

The nature of the experiment: qHTS assay for MDR1-selective chemotherapeutics: Primary screen using the drug-selected MDR subline cells KB-V1. Note: nearly all actives have a fitted effect of over 60% in size. To be noted: KB-V1 MDR cells viability, CellTiter-Glo, 72 h; series mostly up to 46.1 µM. In a few lines:
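In this primary screen, KB-V1 cells overexpressing P-gp are incubated with library compounds (lowest to highest concentration) for 72 h at 37 degrees C before a luminescent ATP viability read.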
For orientation: qHTS replaces the single test concentration by a dilution series.
On to `O=C(CSc1nnc(-c2cccs2)n1Cc1ccccc1)N1CCc2ccccc2C1`, for which the Potency entry is “inactive”.
For `CC(CNC(=O)c1nnc(Cc2cccc(F)c2)o1)c1ccccc1` (stereo not drawn) the value was “inactive”.
For `O=C(CSc1nnc(-c2ccco2)n1Cc1ccccc1)NC(=O)NCc1ccco1` the value was 20.6 µM (active); for `Cc1ccc(C(=O)OCc2nc(N)nc(Nc3ccccc3C)n2)cc1`, “inactive”.
For `O=C(NNS(=O)(=O)c1ccc(F)cc1)c1ccc([N+](=O)[O-])cc1Cl` the value was “inactive”; for `CO[C@H]1O[C@@H]2O[C@@]3(C)CC[C@@H]4[C@@H](C)CC[C@@H]([C@H]1C)[C@@]24OO3`, “inactive”; for `Cc1cccc(N2CCN(C(=O)c3cnc(N4CCCC4)nc3C)CC2)c1C`, “inactive”.
Consider `Cc1cccc(N(CC(=O)N2CCCC2)S(C)(=O)=O)c1C`, for which the Potency entry is “inactive”.
For `CCn1c(Cc2ccc(OC)cc2)nnc1SCC(=O)Nc1ccc(N2CCOCC2)cc1` the value was “inactive”; for `COc1cccc(NCCC(=O)c2cccc([N+](=O)[O-])c2)c1`, “inactive”.
As for `COc1ccc(NS(=O)(=O)c2ccc(C(=O)Nc3c(C)n(C)n(-c4ccccc4)c3=O)cc2)cc1`, the Potency result is “inactive”.
In the case of `CN1CCn2cnc(C(=O)NCC(=O)OC(C)(C)C)c2C1=O`, the Potency result was “inactive”.
The result for `CC(C)c1cc(C(=O)NC2CCCCCC2)c2ccccc2n1` reads “inactive”.
Take `Cc1cc(C)cc(NC(=O)Cn2nc(N3CCN(c4ccccc4)CC3)ccc2=O)c1`: the Potency entry is “inactive”.
The result for `CC(=O)C[C@@H]1OC[C@H](C)N1S(=O)(=O)c1ccc(C)cc1` reads “inactive”.
As for `Nc1ncnc2c1ncn2[C@@H]1O[C@H](C(=O)NS(=O)(=O)c2c(Cl)nc3sccn23)[C@@H](O)[C@H]1O`, the Potency entry is “inactive”.
`CCCCC(O)C1=C[N+](=O)CC=C1` (stereo not drawn): the Potency result is “inactive”.
The result for `COc1ccc(CCNC(=O)c2cc(-c3ccc4c(c3)OCO4)on2)cc1OC` reads “inactive”; that for `Cc1ccc2nc(COc3cccc(NC(=O)c4cccc(Cl)c4)c3)cc(=O)n2c1`, “inactive”; that for `COc1cc(OC)c(OC)cc1/C=C1\C=Cc2ccccc21`, “inactive”.
For `O=C(N/N=C/c1cccc(Br)c1)c1ccc(N2CCCC2=O)cc1` the value was 16.4 µM (active); for `CCc1nc2ccc(C(=O)Nc3cc(-c4ccccc4)ccc3OC)cn2c1N(CC)CC(=O)N(C)C`, “inactive”; for `COc1ccc(NC(=O)c2cc(=O)[nH]c3ccccc23)cc1S(=O)(=O)N1CCOCC1`, “inactive”.
For `CSc1ncnc2c1ncn2CCCNCc1ccco1` the value was “inactive”.
For the compound `CCOc1ccccc1NC(=O)C1CCCN(C(=O)Nc2ccccc2)C1` (stereo not drawn), the Potency entry was “inactive”.
`O=C(NCC1CCCO1)c1ccc2ccccc2n1` (stereo not drawn): the Potency result is “inactive”.
For `CSc1nc(N(C)NC(=O)c2cccc(C)c2)c2ccccc2n1` the value was 0.206 µM (active).
Turning to `CCS(=O)(=O)N1CCCC(C(=O)NCc2ccc(C)cc2)C1` (stereo not drawn), the Potency entry is “inactive”.
The result for `Cc1ccc(-c2cc(-c3coc4ccccc4c3=O)c3c(n2)-c2cc(Cl)ccc2OC3)cc1` reads “inactive”; that for `C=C1C=C(C(F)F)n2ncc(C(=O)NCCc3ccccc3OC)c2N1`, “inactive”; that for `CC(C)CNC(=O)C(=O)NCC(c1ccc2c(c1)OCO2)N1CCOCC1` (stereo not drawn), “inactive”.
The result for `O=C1Nc2ccccc2NC(c2ccc3c(c2)OCO3)=C1N(Cc1ccc(F)cc1)C(=O)c1ccco1` reads “inactive”.
Take `Cc1cc2nc(-c3ccco3)c(Cc3cccc(F)c3)n2c(C)c1Br`: the Potency entry is “inactive”.
The result for `Cc1ccccc1CSCCNC(=O)c1ccc(N(C)S(=O)(=O)c2ccccc2)cc1` reads 13 µM (active); that for `Cc1ccc(CNC(=O)Nc2nnc([C@H]3C[C@H](O)[C@@H](CO)O3)s2)cc1`, “inactive”; that for `C[C@@H]1CCCCO[C@H](CN(C)Cc2ccccc2)[C@@H](C)CN([C@H](C)CO)C(=O)c2cc(NS(=O)(=O)c3ccc(Cl)cc3)ccc2O1`, “inactive”.
The result for `O=C(Nc1ccc2c(c1)CCC2)c1cccc(S(=O)(=O)N2CCN(c3ccc(F)cc3)CC2)c1` reads “inactive”.
The result for `CCc1ccc(OC2(C)CCN(CCOc3ccc(C)cc3)C2)cc1` (stereo not drawn) reads “inactive”; that for `Cc1[nH]c2ccc(C(=O)N3CCN(C)CC3)cc2c1C`, “inactive”.
In the case of `CCn1ncc(C2=NOC(C(=O)Nc3ccccc3C(=O)OC)C2)c1C` (stereo not drawn), the Potency was 18.4 µM (active).
The result for `CCCc1nc2ccccc2n1C(C)C(=O)NC(C)(C)C` (stereo not drawn) reads “inactive”; that for `CCCN(CCC)CCNC(=O)c1cc2c(C)nc3ccccc3c2o1`, 14.1 µM (active).
The result for `C[C@H](NC(=O)CC[C@H]1O[C@@H](n2ccc(=O)[nH]c2=O)[C@H](O)[C@@H]1O)c1cccc2ccccc12` reads “inactive”.
For `CC(=O)C[C@@H]1OC[C@H](CO)N1S(=O)(=O)c1ccc(C)cc1` the value was “inactive”; for `Cc1ccccc1Nc1nc(N)nc(CSc2ccccc2)n1`, “inactive”; for `Cc1ccc(NC(=O)CNCc2ccccn2)cc1S(=O)(=O)N(C)C`, “inactive”.
With `O=C(CNC(=O)c1cc2c(s1)CCC2)Nc1ccccc1Br`, the Potency is 18.4 µM (active).
Take `Nc1nc2c(Br)ccc(Br)c2cc1C(=O)NCCc1ccccc1`: the Potency result was “inactive”.
Take `CC(C)Nc1ncnc2c1ncn2[C@H]1CN(Cc2ccncc2)C[C@@H](CO)O1`: the Potency result was “inactive”.
In the case of `CCN(CC)C(=O)C(C)N1c2cccc3cccc(c23)S1(=O)=O` (stereo not drawn), the Potency entry was “inactive”.
For `COc1ccc(C2C(=O)N(C3CCCCC3)CC(=O)N2Cc2ccccc2Cl)cc1OC` (stereo not drawn) the value was “inactive”; for `COc1ccccc1CNC(=O)CCCCn1c(=O)c2ccccc2n(CC(=O)Nc2cc(Cl)ccc2C)c1=O`, “inactive”; for `CCN(CC)C(=O)C1=C(C)N(Cc2ccc(F)cc2)C(=O)C(CC(=O)NCc2cccc3ccccc23)C1` (stereo not drawn), “inactive”.
For `Cc1ccc(Oc2cc(NC(=O)CCCn3nc(C)c([N+](=O)[O-])c3C)cc([N+](=O)[O-])c2)cc1` the value was 10.3 µM (active).
For `Cc1ccc(-c2nnc3ccc(SCC(N)=O)nn23)cc1` the value was “inactive”; for `CCCc1nc2ccccc2c(=O)n1NC(=O)c1c(O)c2ccccc2[nH]c1=O`, 7.31 µM (active).
For the compound `CCN(CC(=O)Nc1ccc(OC)cc1)C(=O)c1ccc(=O)n(Cc2ccccc2)n1`, the Potency is 18.4 µM (active).
For the compound `Cc1cc(F)ccc1NS(=O)(=O)c1ccc(-n2cccn2)cc1`, the Potency result is “inactive”.
The result for `Cn1c(=O)[nH]c(=O)c2c1nc(CN1CCN(c3ccccc3F)CC1)n2CCc1ccccc1` reads “inactive”; that for `CN(C)c1ccc(/C=N/NC(=O)c2ccc(Cn3cc(Br)cn3)o2)cc1`, “inactive”.
On to `COc1cccc(N(CC(=O)NC2CCCC2)C(=O)Cn2nnc(-c3ccc(C)cc3)n2)c1`, for which the Potency entry is “inactive”.
The result for `c1ccc(-c2nnc(SCc3nc4ccccc4[nH]3)o2)cc1` reads 20.6 µM (active); that for `O=C(CCC(=O)N1CCN(S(=O)(=O)c2ccccc2)CC1)NC1CCCc2ccccc21` (stereo not drawn), “inactive”.
